Screening results (PubChem BioAssay)
Only some compounds are listed: those with a hit (about 19% of all), similar ones and a draw of the others.
TDP1 cell noCPT = qHTS for Inhibitors of human tyrosyl-DNA phosphodiesterase 1 (TDP1): qHTS in cells in absence of CPT. AID 686978, 2013. 420,000 tested, 15% active. DT40 Tdp1-/- hTDP1 cells, no CPT, ATP luminescence, 48 h. Potency, µM (series often up to 46.2 µM), for inactives: at the highest dose activity change, negative = growth inhibition, hits mostly inhibitors; further: potency means the concentration at half of the fitted maximal effect; on the % scale 0 is the no-effect control and ±100 the full control effect; nearly all actives have a fitted effect of over 55% in size
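Growth of hTDP1-complemented DT40 Tdp1-knockout cells is measured by ATP luminescence after at least 48 hr compound exposure at 37 °C, with DMSO substituting for the 20 nM CPT used in the parallel screen.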
TDP1 cell CPT = DT40-hTDP1 cell growth loss with CPT; chicken DT40 Tdp1-/-;hTDP1 cells + 20 nM CPT, ATP luminescence, 48 h; Potency, µM (top dose mostly 46.2 µM), inactives show at the top dose activity change, negative = growth inhibition, hits mostly inhibitors; 420,000 tested, 12% active; further: potency means the concentration at half of the fitted maximal effect; on the % scale 0 is the no-effect control and ±100 the full control effect; nearly all actives have a fitted effect of over 55% in size
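Cell growth measured by CellTiter-Glo luminescence after a minimum 48 h, 37 C compound exposure with 20 nM CPT in Tdp1-knockout DT40 cells stably expressing hTDP1, seeded 400/well; qHTS titration format.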
TGFb inhibitor = blocks TGF-b signaling; HepG2 CAGA-GFP TGF-b/SMAD3 reporter, GFP fluorescence, 18 h; TGF-beta stimulated, 500 pg/mL final; Potency, µM (series often up to 46.1 µM), without a hit: at the highest dose activity, negative = inhibition, hits mostly inhibitors; 410,000 tested, 1.2% active; AID 588855; further: potency means the concentration at half of the fitted maximal effect; on the % scale 0 is the no-effect control and ±100 the full control effect; nearly all actives have a fitted effect of over 65% in size
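HEPG2 CAGA-GFP cells (1000/well, DMEM with 1% FBS) were pre-incubated 2 h at 37 degrees C, given compound by pin tool, then stimulated with TGF-beta at 500 pg/mL final for 18 h before per-cell GFP fluorescence imaging.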
HepG2 tox = HepG2 cytotoxicity, counter-screen for TGF-b inhibitors | HepG2 CAGA-GFP viability, ATP luminescence, 18 h | Potency, µM (highest dose often 46.1 µM), for the others: at the top dose activity change, negative = cytotoxicity, most hits filed as cytotoxic | 410,000 tested, 0.76% active | AID 588856; further: potency means the concentration at half of the fitted maximal effect
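CellTiter-Glo luminescence gave cytotoxicity after 18 hours at 37 degrees C. The cells were HepG2 CAGA-GFP in 1% FBS DMEM, stimulated with 500 pg/mL TGF-beta after compound addition. %Activity was normalised to no-cell wells (complete cell-killing) and DMSO (no toxicity), and curves were fitted and classified.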
ASM inhibitor = human S-ASM enzyme inhibition | placental ASM, HMU-PC fluorogenic substrate, 60 min | Potency, µM (highest dose often 57.5 µM), without a hit: at the top dose activity change, negative = inhibition, most hits filed as inhibitors | 340,000 tested, 0.006% active; further: potency means the concentration at half of the fitted maximal effect
Target sequence (P17405 47-631 limits assumed): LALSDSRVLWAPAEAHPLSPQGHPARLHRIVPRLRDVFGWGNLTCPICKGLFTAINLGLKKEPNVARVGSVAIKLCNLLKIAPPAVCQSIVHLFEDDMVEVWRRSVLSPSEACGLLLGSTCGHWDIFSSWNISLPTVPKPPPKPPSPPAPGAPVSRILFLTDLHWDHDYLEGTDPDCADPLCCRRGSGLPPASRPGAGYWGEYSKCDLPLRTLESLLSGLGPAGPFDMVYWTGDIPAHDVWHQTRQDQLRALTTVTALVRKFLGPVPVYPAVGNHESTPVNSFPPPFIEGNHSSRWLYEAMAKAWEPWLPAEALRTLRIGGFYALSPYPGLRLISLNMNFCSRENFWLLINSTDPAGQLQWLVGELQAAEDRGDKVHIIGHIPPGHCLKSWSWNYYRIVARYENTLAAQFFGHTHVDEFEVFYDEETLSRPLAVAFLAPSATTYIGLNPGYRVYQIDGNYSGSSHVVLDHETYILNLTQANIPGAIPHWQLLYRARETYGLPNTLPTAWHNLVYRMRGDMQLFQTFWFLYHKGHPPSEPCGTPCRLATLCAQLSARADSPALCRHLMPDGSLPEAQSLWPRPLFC
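Fluorogenic HMU-PC substrate (9 uM final) is turned over by placental ASM in 60 min at 37 C after a 10 min compound preincubation. Reaction ended by alkaline stop (pH 10), with fluorescence read at 386/447 nm.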
IL-1B inflam inh = inhibitors of inflammasome signaling (IL-1 beta secretion); THP-1 LPS/ATP IL-1B secretion, AlphaLISA, 16 h; stronger effect = lower value; activity change, % at 57.5 µM; 360,000 tested, 4.7% active; AID 743279; in the data active means activity change below about -50%; inconclusive means mostly about -30% to -49%; further: on the % scale 0 is the no-effect control and ±100 the full control effect
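THP-1 cells pretreated 1 hr with compounds (up to 57.5 uM final), then stimulated with LPS (250 ng/mL final) plus ATP (1.25 mM final); secreted IL-1B measured by AlphaLISA after 16 hr, decreased signal indicating inhibition.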
Starred values were filed as active, the others as inactive; i = inactive; ? = inconclusive; . = no result shown. Unless noted, the call rests on the fitted dose curve; in most records, active means well fitted curve in the direction sought with a large enough effect; inconclusive means small, poorly fitted or top-dose-only effect, or another doubt; inactive means no such curve, though single readings can be large; an effect the other way counts as inactive or inconclusive.

SMILES	TDP1 cell noCPT	TDP1 cell CPT	TGFb inhibitor	HepG2 tox	ASM inhibitor	IL-1B inflam inh
CCOc1ccc(CNCCSc2nnnn2C)cc1OC	3.3%	2.0%	0.0%	1.7%	.	.
Cc1nc2ccccc2n1CC(=O)OCC(=O)N1CCC(C)CC1	0.0%	4.1%	-7.6%	-10.7%	1.1%	8.5
C[C@@H](C(=O)Nc1ccc(OC(F)F)c(Cl)c1)N1C(=O)C2CC=CCC2C1=O (stereo partly specified)	-26.8%	3.5%	-2.4%	-5.0%	-0.6%	5.8
CNC[C@@H]1CC[C@@H](N)[C@@H](O[C@H]2[C@H](O)[C@@H](O[C@H]3OC[C@](C)(O)[C@H](NC)[C@H]3O)[C@H](N)C[C@@H]2N)O1	7.9%	4.1%	.	.	.	.
COCc1c(C(=O)Nc2nnc(C3CC3)s2)oc2ccccc12	11.6µM*	?	1.0%	-2.9%	.	8.9
COc1ccc(-n2ccn3c(CCC(=O)N4CCN(c5cccc(C)c5C)CC4)nnc3c2=O)cc1	1.8%	?	6.8%	-3.9%	1.6%	6.2
CC(=O)Nc1ccc(S(=O)(=O)N2CCN(CCN3CCOCC3)CC2)cc1Cl	-23.2%	5.7%	0.0%	54.6%	-0.1%	-0.1
CN(C(=O)CSc1nc2ccccc2n1CC(=O)NCc1ccc(F)cc1)c1ccc(F)cc1	?	?	?	-19.6%	.	.
CCOc1ccc(C(=O)Nc2ccccc2N2CCOCC2)cc1	?	-27.0%	9.4%	-4.9%	-0.3%	-21.3
COc1ccc(OC)c(NC(=O)C2(C)CCN2C(=O)CCC2CCCC2)c1 (stereo unspecified)	?	16.4µM*	?	-31.1%	.	-3.6
O=C(c1cc(Sc2cccc(Cl)c2)nc2ccccc12)N1CCN(c2ccccn2)CC1	?	14.6µM*	-19.5%	-2.3%	-2.0%	-12.8
COc1ccc(-c2ccc3c(c2)S(=O)(=O)c2cccc(C(=O)N4CCN(C5CCCCC5)CC4)c2C3=O)cc1OC	?	18.4µM*	1.8%	-15.3%	27.3%	-18.3
CCc1nc2nc(C)cc(Nc3ccc(Br)cc3F)n2n1	?	16.4µM*	-27.0%	-13.4%	.	.
CCC(Sc1nc(N)c(NC(=O)c2ccco2)c(=O)[nH]1)C(=O)O (stereo unspecified)	-1.2%	3.6%	-0.2%	-1.1%	8.9%	i
CCOCCC(=O)Nc1ccc2c(c1)c(=O)n(C)n2C/C=C/c1ccccc1	3.26µM*	4.61µM*	-13.0%	-0.4%	.	72.4
O=C(CN1C(=O)C2CCCCC2C1=O)Nc1cc([N+](=O)[O-])ccc1F (stereo unspecified)	9.9%	-13.1%	0.1%	5.7%	0.4%	-3.8
Cn1c(C(=O)Nc2ccccc2)cc2sccc21	-22.7%	-25.0%	-0.6%	-32.7%	-0.7%	7.6
CC(C)c1ccc(S(=O)(=O)c2cnc(SCC(=O)Nc3ccc4c(c3)OCCO4)[nH]c2=O)cc1	0.3%	-2.6%	-4.4%	-2.6%	.	.
Cn1c(=O)c(-c2ccc(Cl)cc2)nc2cnc(N3CCNCC3)nc21	16.4µM*	10.3µM*	.	.	.	.
COc1ccc(C(=O)NC2CCN(C(=S)Nc3cc(C)ccc3C)CC2)cc1	-25.2%	-16.7%	8.9%	3.3%	1.8%	-5.3
COCCNC(=O)c1ccccc1NC(=O)Nc1ccccc1	-9.5%	3.7%	0.0%	0.0%	-3.8%	-50.2*
CC(C)Cn1c(SCC(=O)NCc2ccc(Cl)cc2)nnc1-c1cccc(S(=O)(=O)N2CCOCC2)c1	20.6µM*	?	?	-32.8%	-0.3%	-0.9
CC(C)(C)N1OC2CC1c1nc3ccccc3n1C2 (stereo unspecified)	3.9%	1.5%	2.8%	4.2%	4.4%	38.8
CCOc1ccc(C(=O)Nc2ccc(N3CCN(C(C)=O)CC3)cc2)cc1[N+](=O)[O-]	?	?	1.0%	-6.5%	-9.0%	-1.0
COC(=O)c1[nH]c2cc(C)ccc2c1NC(=O)CN1CCCc2ccccc21	25.9µM*	?	0.0%	-5.0%	-15.0%	-26.5
SMILES	TDP1 cell noCPT	TDP1 cell CPT	TGFb inhibitor	HepG2 tox	ASM inhibitor	IL-1B inflam inh
COc1cc(/C=N/NC(=O)CSc2n[nH]c(=O)[nH]c2=O)cc(OC)c1O	2.4%	18.1%	3.9%	-19.0%	8.4%	23.6
CC(OC(=O)CSc1ccc([N+](=O)[O-])cc1)C(=O)NCc1ccccc1 (stereo unspecified)	16.4µM*	20.6µM*	-23.7%	-16.7%	-3.7%	-21.6
COc1ccccc1NC(=O)NCC(=O)Nc1c(C)cccc1C	-3.8%	-3.5%	-24.2%	0.5%	7.0%	-2.0
CC(=NC1CC1)c1c(-c2ccccc2)[nH]n(-c2nc3ccccc3s2)c1=O	22.4µM*	?	-4.2%	6.0%	-4.8%	.
Nc1cc(Cl)nc(N/N=C/c2c(O)ccc3ccccc23)n1	16.4µM*	?	-0.8%	-27.7%	4.2%	71.0
COc1cc2oc(=O)cc(-c3ccc(-c4ccc(OC(F)(F)F)cc4)cc3)c2c(OC)c1OC	11.6µM*	16.4µM*	?	-26.8%	67.7%	62.6
CCCCn1c(=N)n(CC(O)c2ccccc2)c2ccccc21 (stereo unspecified)	23.1µM*	14.6µM*	3.7%	-16.5%	3.0%	-67.0*
COc1cc(OC)cc(C(=O)Oc2c(CN3CCOCC3)cc(Cl)c3cccnc23)c1	?	?	?	-121.0%	0.5%	-5.7
Cc1ccc(O)c2ncccc12	4.73µM*	?	.	.	.	.
CN(C)c1ccc(-c2ccc3ncnc(N(C)C)c3c2)cc1	0.366µM*	0.461µM*	.	.	.	.
CN(C)c1ccc(/C=C2/CCCc3c2nc2ccccc2c3C(=O)O)cc1	-19.6%	-2.2%	-23.3%	-0.7%	.	.
CCC(CC)C(=O)Nc1ccc(Cl)c(Cl)c1	13µM*	-28.5%	0.0%	0.4%	-2.1%	12.9
Cc1c(CC(=O)Nc2ccc(Cl)cc2)sc2ccc(Cl)cc12	?	?	-24.8%	-68.8%	-7.6%	-17.2
O=C(CCCSc1nnnn1-c1cccc2ccccc12)c1ccc(F)cc1	20.6µM*	-15.5%	-4.0%	-25.5%	-1.9%	-3.6
CCOc1ccccc1NC(=O)C1=C(C)Nc2ncnn2C1c1ccccn1 (stereo unspecified)	0.2%	-1.1%	5.9%	-8.4%	.	.
